Source: PubChem BioAssay (National Center for Advancing Translational Sciences (NCATS))
Compounds with a hit are over-represented: about 0.87% of the library has one in this group of screens.
BLM helicase inh: qHTS Assay for Inhibitors of Bloom's syndrome helicase (BLM) | RecQ-like DNA helicase BLM (Homo sapiens), P54132 | recombinant BLM DNA unwinding, fluorescence dequenching | Potency, µM (series often up to 56.1 µM), for inactives: at the top dose activity change, negative = inhibition, actives largely listed as inhibitors | hit rate 0.2% among 350,000 | AID 2528, 2010;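 also: plate controls were vehicle for no effect and no enzyme for full effect; nearly all actives have a fitted effect of over 35% in size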
APE1 inh-1: qHTS Assay for Inhibitors of the Human Apurinic/apyrimidinic Endonuclease 1 (APE1); hit rate 0.35% among 350,000; DNA repair nuclease/redox regulator APEX1 (Homo sapiens), P27695; recombinant APE1, TAMRA/BHQ-2 abasic DNA cleavage fluorescence; AID 2517, 2012; Potency, µM (series often up to 65.8 µM), inactives show at the highest dose activity change, negative = inhibition, hits mostly inhibitors;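 also: plate controls were vehicle for no effect and reference inhibitor for full effect; nearly all actives have a fitted effect of over 55% in size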
Target sequence (P27695 whole entry, looked up): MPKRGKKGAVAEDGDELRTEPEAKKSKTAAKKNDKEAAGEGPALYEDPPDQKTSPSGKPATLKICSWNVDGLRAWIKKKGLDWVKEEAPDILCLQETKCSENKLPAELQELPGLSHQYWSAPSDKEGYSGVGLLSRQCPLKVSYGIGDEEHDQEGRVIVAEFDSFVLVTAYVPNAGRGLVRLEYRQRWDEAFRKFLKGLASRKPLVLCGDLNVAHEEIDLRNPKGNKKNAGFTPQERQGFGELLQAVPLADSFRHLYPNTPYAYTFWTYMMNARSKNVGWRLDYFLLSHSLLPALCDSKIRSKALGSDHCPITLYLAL
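Activity was derived from the fluorescence gain between first and third kinetic reads (60 s intervals, ex 525/em 598 nm) after 50 nM THF-abasic TAMRA/BHQ-2 duplex was added to 0.75 nM APE1 preincubated 15 min with compound.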
TDP1 inh: qHTS Assay for Inhibitors of Tyrosyl-DNA Phosphodiesterase (TDP1). Tyrosyl-DNA phosphodiesterase 1 (Homo sapiens), Q9NUW8. recombinant TDP1, AlphaScreen DNA substrate cleavage. Potency, µM (titrated, usually from 130 µM), without a hit: at the highest dose activity change, negative = inhibition, hits mostly inhibitors. hit rate 0.28% among 350,000. AID 485290, 2010; also: nearly all actives have a fitted effect of over 40% in size
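E. coli-derived human Tdp1, 1 nM final. Cpd preinc 15 min RT; substrate 15 nM final, 5 min RT; AS bead mix 10 ug/ml final, 10 min RT. Signal loss = tyrosine-FITC cleavage. No-enzyme wells = max signal.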
KAT2A inh: qHTS Assay for Inhibitors of GCN5L2 | GCN5L2 HAT assay, ThioGlo1 CoA-SH fluorescence | Potency, µM (highest dose often 58.9 µM), for the others: at the highest dose activity change, negative = inhibition, usual class: inhibitors | hit rate 0.21% among 390,000 | AID 504327, 2011
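qHTS, 1536-well. 20nM enzyme, pH 7.5 HEPES/EDTA/Tween-20 buffer; 15 min compound preinc., RT. Start: 75uM H3(1-25), 70uM AcCoA, 50uM ThioGlo1. Read Ex340/Em540 at t=0 (autofluorescence flag) and t=20 min.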
RECQ1 helicase: qHTS Assay for Inhibitors of RecQ-Like Dna Helicase 1 (RECQ1); ATP-dependent DNA helicase Q1 (Homo sapiens), P46063; RECQ1 DNA unwinding, red fluorescence kinetic read; Potency, µM (top dose mostly 57.3 µM), without a hit: top-dose activity, negative = inhibition, actives largely listed as inhibitors; hit rate 0.54% among 240,000;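 also: plate controls were vehicle for no effect and no enzyme for full effect; nearly all actives have a fitted effect of over 30% in size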
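RECQ1T1 50 nM; forked duplex (20 bp + 30-nt ss tails) 200 nM, ATP 2 mM final; pH 8.0, 2 mM MgCl2, 2.5 ug/ml poly(dI-dC); 15 min compound preincubation; discontinuous kinetic read over 2 h at RT.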
RGS4 inh: Inhibitors of Regulator of G Protein Signaling (RGS) 4: qHTS. Regulator of G-protein signaling 4 (Homo sapiens), P49798. Transcreener GDP fluorescence polarization, RGS4-accelerated GTP hydrolysis. Potency, µM (titrated, usually from 114 µM), without a hit: top-dose activity change, negative = inhibition, usual class: inhibitors. hit rate 0.039% among 390,000; also: nearly all actives have a fitted effect of over 75% in size
Target sequence (P49798 whole entry, looked up): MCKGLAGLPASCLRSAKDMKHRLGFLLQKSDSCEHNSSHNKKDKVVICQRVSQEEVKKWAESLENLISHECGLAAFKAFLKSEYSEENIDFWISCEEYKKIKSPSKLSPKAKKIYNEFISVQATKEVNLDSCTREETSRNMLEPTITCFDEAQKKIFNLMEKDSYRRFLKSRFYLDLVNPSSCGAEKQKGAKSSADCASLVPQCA
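MLSMR compounds (23 nl, pin-transferred) preincubated 10 min at room temperature with a 500nM (2x) first reagent, then RGS4 at 900nM (2x) plus Transcreener GDP mix added; fluorescence polarization (620/688 nm) read before and after 90 min at 30 °C.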
APE1 dye cs: Counterscreen for APE1 Inhibitors: Fluorescent Dye Displacement Assay; hit rate 7% among 480; DNA fluorescent dye displacement counterscreen, fluorescence; shares compounds with APE1 inh-1; Potency, µM (series often up to 28.5 µM), inactives show at the highest dose activity change, negative = inhibition, usual class: inhibitors;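 also: loss of thiazole orange fluorescence as the dye is displaced from duplex DNA; 0% = ThO with dsDNA and no compound and -100% = ThO without dsDNA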
EndoIV counter: Counterscreen for APE1 Inhibitors: qHTS Assay for Inhibitors of Endonuclease IV | shares compounds with APE1 inh-1 | E. coli Endo IV, fluorogenic AP-site DNA cleavage | Potency, µM (titrated, usually from 27.1 µM), for inactives: at the top dose activity change, negative = inhibition, hits mostly inhibitors | hit rate 4% among 560 | AID 2565, 2010;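 also: plate controls were uninhibited enzyme wells for no effect and no enzyme buffer wells for full effect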
APE1 inh-2: Confirmation qHTS Assay for Inhibitors of the Human Apurinic/apyrimidinic Endonuclease 1 (APE1); purified APE1, fluorogenic abasic-site DNA cleavage; Potency, µM (series often up to 57.1 µM), for inactives: at the top dose activity change, negative = inhibition, actives largely listed as inhibitors; hit rate 44% among 750; AID 2572, 2010; shares compounds with APE1 inh-1; also: nearly all actives have a fitted effect of over 30% in size
APE1 FP inh: qHTS FP-Based Assay for Inhibitors of the Human Apurinic/apyrimidinic Endonuclease 1 (APE1); shares compounds with APE1 inh-1; APE1 binding to TAMRA-labelled double-stranded DNA, fluorescence polarization displacement; Potency, µM (doses to about 28.5 µM), inactives show at the top dose activity, negative = inhibition, hits mostly inhibitors; hit rate 7% among 480
Active calls of the source: *; i = inactive; ? = inconclusive; · = not tested or not shown; [ ] = remark or other dose. Calls follow the shape of the dose curve; as a rule, active = well fitted curve in the direction sought with a large enough effect; inconclusive = small, poorly fitted or top-dose-only effect, or another doubt; inactive = no such curve, though single readings can be large; an effect the other way counts as inactive or inconclusive. Unless noted, % is scaled to controls: 0 for no effect and ±100 for the full control effect; potency is read from the fitted curve at half-maximal effect.

SMILES | BLM helicase inh | APE1 inh-1 | TDP1 inh | KAT2A inh | RECQ1 helicase | RGS4 inh | EndoIV counter | APE1 inh-2 | others
S=c1[nH]nc(-c2cc(-c3ccccc3)n[nH]2)n1/N=C/c1ccc(Cl)c(Cl)c1 | -13.4% | 3.7% | 79.4µM* | -28.7% | -3.1% | ? | · | 39.8µM*
COc1ccc(C(CC(=O)N2CCCCC2)c2c(OC)cc(OC)c3c(-c4ccccc4)cc(=O)oc23)cc1 (stereo not drawn) | -26.7% | 25.1µM* | · | -13.8% | ? | 7.7% | ? | 7.94µM* | APE1 dye cs=13.5%;APE1 FP inh=14.1µM*
O=C(Nc1cc(C(=O)Nc2ccc(S(=O)(=O)O)cc2S(=O)(=O)O)cc(C(=O)Nc2ccc(S(=O)(=O)O)cc2S(=O)(=O)O)c1)Nc1cc(C(=O)Nc2ccc(S(=O)(=O)O)cc2S(=O)(=O)O)cc(C(=O)Nc2ccc(S(=O)(=O)O)cc2S(=O)(=O)O)c1 | ? | 7.94µM* | 5.01µM* | -20.3% | -0.7% | i | ? | 2.51µM*
Cc1ccc(NC(=O)CSc2nc3ccccc3c3nc(CCc4c(C)n[nH]c4C)nn23)cc1F | ? | 5.3% | 79.4µM* | -5.0% | -12.0% | -29.7% | · | ?
O=C(COC(=O)/C=C/c1ccc(Br)o1)NC1CCCCC1 | · | -24.6% | · | -1.5% | · | ? | · | ·
CCN(CC)c1ccc(-c2nnc(SCC(=O)Nc3ccccc3C#N)n2-c2ccccc2)cc1 | -12.3% | ? | 0.0% | -4.1% | -19.6% | -22.3% | ? | ? | APE1 dye cs=4.1%;APE1 FP inh=9.1%
CC(=O)c1nn(-c2cccc(Br)c2)cc1C(=O)c1ccccc1 | -2.7% | ? | 2.2% | -1.5% | i | -10.0% | 7.2% | -7.2%[24.4 µM] | APE1 dye cs=-7.3%;APE1 FP inh=3.9%
O=C(OCC(=O)N1CCCCCC1)c1ccc(Cl)c(S(=O)(=O)N2CCCC2)c1 | -6.8% | ? | · | 0.8% | -18.3% | ? | 7.6% | ? | APE1 dye cs=16.9%;APE1 FP inh=-5.4%
CCCCC/C=C\C=C\[C@@H](O)CCCCCCCC(=O)O | 3.6% | 19.7% | 6.2% | · | -1.8% | · | · | ·
Cc1ccc2oc(-c3ccccc3C(=O)O)cc(=O)c2c1 | 0.2% | 1.3% | 2.0% | -11.4% | -2.7% | -2.9%[11.4 µM] | · | ·
Cc1ccc(S(=O)(=O)N2CCN(c3cc(-c4cccs4)nc4ccccc34)CC2)cc1 | · | · | · | · | · | 15.4% | · | ·
O=c1ccn(CCc2c[nH]c3ccccc23)c2c1CCCC2 | 7.9% | 0.0794µM* | 8.4% | 7.7% | -2.2% | -46.4% | -4.7% | -7.0%[24.4 µM] | APE1 dye cs=-5.4%;APE1 FP inh=4.3%
COc1ccc(-c2cn3cccnc3n2)cc1NC(=O)c1ccc(Br)o1 | -1.3% | -5.5% | 50.1µM* | 18.5% | ? | -28.5% | · | -25.0%
